# Source: PubChem BioAssay AID865 (The Scripps Research Institute Molecular Screening Center, 2007)
# The list shows a part of the results. Values without a mark were called inactive.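 How the source made its calls: active means activation above the screen-wide mean activation plus 3 SD (cut at about 8% in these data); inactive means the rest.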
# Test: activators of NFAT-driven beta-lactamase reporter, confirmation, counter-screen for GALR2 agonist project, CHO NFAT-bla cells, FRET readout (AID 865);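 further: 0% = DMSO with PBS wells and 100% = thapsigargin positive control wells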
# Settings: at 5.6 µM, hits give high values
smiles,measurement,value
Cc1cccc(N2C(=O)NC(=O)/C(=C\c3cnn(-c4ccccc4)c3)C2=O)c1,activation,0.39%
